Twelve compounds from PubChem BioAssay (EPA / NIEHS) can be followed below.

Assay [1] concerns the target Transcription factor E2F1 (Homo sapiens) (UniProt Q01094). Kind of assay: ATG_E2F_CIS: Attagene CIS-FACTORIAL HepG2 Assay for human E2F Transcription Factor 1 (AID 2282935). The following applies: HepG2 Attagene cis-reporter, E2F reporter RNA transcripts; actives raise or lower the signal. The procedure, abridged:
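Multiplexed cis-reporter assay: HepG2, transient transfection, 24 h dosing, mRNA quantitation by labeled RT-PCR and CE.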

Assay [2] is described as follows: ATG_E_Box_CIS: Attagene CIS-FACTORIAL HepG2 Assay for human Enhancer Box (E-box) (AID 2282936). The following applies: HepG2 E-box cis-reporter transcription, actives raise or lower the signal. The procedure, abridged:
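Multiplexed CIS reporter system in transiently transfected HepG2 cells measures native transcription factor activity. Reporter RNA after 24 h exposure is profiled by RT-PCR-capillary electrophoresis.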

Assay [3] is described as follows: ATG_EGR_CIS: Attagene CIS-FACTORIAL HepG2 Assay for human Early Growth Response 1 (EGR1) (AID 2282938). The settings on record: HepG2 Attagene CIS-FACTORIAL EGR reporter mRNA; actives raise or lower the signal. The procedure, abridged: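 Cell-based multiplex transcription assay: HepG2 carrying transfected cis-element reporter units, 24 h chemical treatment. Fluorescence from capillary electrophoresis of RT-PCR products gives mRNA levels; fitting is bidirectional relative to DMSO.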

Assay [4] is described as follows: ATG_M_19_CIS: Attagene CIS-FACTORIAL HepG2 Assay for M19 Transcription Factor (Internal Marker) (AID 2282939). The settings on record: HepG2 Attagene CIS-FACTORIAL M19 internal marker reporter; actives raise or lower the signal. The procedure, abridged:
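Internal marker readout, fitted in both directions against DMSO, from HepG2 cells carrying transfected cis-element reporter constructs; RT-PCR and capillary electrophoresis of reporter mRNA after 24 h exposure.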

A short description of assay [5]: ATG_ERE_CIS: Attagene CIS-FACTORIAL HepG2 Assay for Estrogen Response Element (ERE) (AID 2282940). The following applies: HepG2 ERE cis-reporter, Attagene RNA transcript; actives raise or lower the signal. The procedure, abridged:
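After 24 h compound treatment, RNA from transfected HepG2 cells was reverse-transcribed, reporter cDNA PCR-amplified, FAM-labelled, HpaI-cut and resolved by capillary electrophoresis. ERE-driven cis reporter transcripts reflect endogenous factors; gain or loss scored against DMSO.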

A short description of assay [6]: ATG_Ets_CIS: Attagene CIS-FACTORIAL HepG2 Assay for human Erythroblast Transformation Specific (ETS) (AID 2282941). The settings on record: HepG2 ETS cis-reporter transcription, actives raise or lower the signal. Put shortly:
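HepG2 cells transiently transfected with cis-promoter reporter transcription units were dosed for 24 h; reporter mRNA was measured by RT-PCR, 6-FAM primer extension, HpaI digestion and capillary electrophoresis, with bidirectional fitting against DMSO baseline.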

Assay [7] deals with Hepatocyte nuclear factor 3-beta (Homo sapiens) (UniProt Q9Y261). Description: ATG_FoxA2_CIS: Attagene CIS-FACTORIAL HepG2 Assay for human Forkhead box A2 (FOXA2) (AID 2282942). The following applies: HepG2 cis-reporter transcription factor activity, 24 h; actives raise or lower the signal. The procedure, abridged: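 In transiently transfected human HepG2 cells, promoter-driven reporter mRNA levels after 24 h chemical exposure are determined via RT-PCR with capillary electrophoresis. DMSO serves as baseline for bidirectional fitting.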

The nature of assay [8]: ATG_FoxO_CIS: Attagene CIS-FACTORIAL HepG2 Assay for human Forkhead box O (FoxO) (AID 2282943). The following applies: HepG2 Attagene cis-reporter, FoxO element, mRNA; actives raise or lower the signal. Put shortly:
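HepG2 cells transiently transfected with cis-promoter-driven multiple reporter transcription units; 24 h after chemical dosing, reporter mRNA quantified by RT-PCR, fluorescent primer extension, HpaI digestion and capillary electrophoresis. Bidirectional fitting versus DMSO baseline.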

A short description of assay [9]: ATG_M_61_CIS: Attagene CIS-FACTORIAL HepG2 Assay for M61 Transcription Factor (Internal Marker) (AID 2282937). The following applies: HepG2 Attagene CIS-FACTORIAL M61 internal marker reporter; actives raise or lower the signal. Put shortly: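 Fluorescence from labelled cDNA fragments, separated by capillary electrophoresis, quantifies reporter induction. HepG2 cells bearing transiently transfected cis-promoter MRTUs were incubated with test chemical for 24 h; DMSO defined baseline for gain/loss fitting.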

Assay [10] is described as follows: ATG_GATA_CIS: Attagene CIS-FACTORIAL HepG2 Assay for human GATA Binding Protein (AID 2282944). The settings on record: HepG2 GATA cis-element reporter, Attagene multiplex mRNA; actives raise or lower the signal. The procedure, abridged:
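Reporter transcripts from a GATA cis-regulated unit, among multiplexed reporters in transfected HepG2 cells, were measured by RT-PCR with capillary electrophoresis after 24 h dosing. Induction or loss scored relative to DMSO.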

“And” between values parts separate entries of the source, which are not always exact repeats. Identical values can stand only once. Where a structure was tested more than once in an assay, its records may differ in their call. The source made the active and inactive calls. The calls were made as follows: active = hit-call score of the fitted dose curve at least 0.9, where 1 is the maximum; inactive = score below 0.9.

Sequence of Hepatocyte nuclear factor 3-beta (Homo sapiens) (Q9Y261 whole entry, looked up): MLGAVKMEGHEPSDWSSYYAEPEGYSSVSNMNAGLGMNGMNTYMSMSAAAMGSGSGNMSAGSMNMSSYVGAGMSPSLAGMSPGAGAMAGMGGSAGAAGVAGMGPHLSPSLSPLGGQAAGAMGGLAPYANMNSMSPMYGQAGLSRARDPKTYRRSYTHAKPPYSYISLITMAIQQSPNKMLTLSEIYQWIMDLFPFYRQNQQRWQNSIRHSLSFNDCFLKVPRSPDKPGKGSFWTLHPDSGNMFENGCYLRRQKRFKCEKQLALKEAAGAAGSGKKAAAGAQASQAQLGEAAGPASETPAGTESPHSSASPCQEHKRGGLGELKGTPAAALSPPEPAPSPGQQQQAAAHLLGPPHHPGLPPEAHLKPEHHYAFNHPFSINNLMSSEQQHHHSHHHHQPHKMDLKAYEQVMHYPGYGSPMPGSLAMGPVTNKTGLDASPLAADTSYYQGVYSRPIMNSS
Sequence of Transcription factor E2F1 (Homo sapiens) (Q01094 whole entry, looked up): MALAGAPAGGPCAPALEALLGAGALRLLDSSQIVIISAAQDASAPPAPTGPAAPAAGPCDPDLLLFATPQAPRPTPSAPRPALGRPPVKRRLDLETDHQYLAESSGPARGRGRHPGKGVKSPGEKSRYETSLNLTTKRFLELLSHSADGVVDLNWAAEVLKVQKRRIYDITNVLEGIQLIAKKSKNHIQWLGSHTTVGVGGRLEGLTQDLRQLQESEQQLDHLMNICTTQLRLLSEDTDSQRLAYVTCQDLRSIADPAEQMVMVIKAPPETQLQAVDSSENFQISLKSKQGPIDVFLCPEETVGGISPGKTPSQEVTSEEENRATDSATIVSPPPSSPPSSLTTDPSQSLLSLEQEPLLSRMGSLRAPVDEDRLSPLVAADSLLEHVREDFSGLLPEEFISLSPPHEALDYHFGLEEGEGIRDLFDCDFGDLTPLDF

One may read the AC50 as the concentration at which the activity in the assay is half-maximal. Consider `OC(c1ccc(Cl)cc1)(c1cncnc1)c1ccccc1Cl` (stereo unspecified), for which the compound was classed as inactive in assay [1], in [2], in [3], in assay [4], in [5] and in assay [6]. The outcome in assay [7] and in [8] was inactive. In addition, the AC50 is 2.6 µM (active) in assay [2] and 3.79 µM (active) in assay [5].

For `CC1COC(Cn2cncn2)(c2ccc(Oc3ccc(Cl)cc3)cc2Cl)O1` (stereo unspecified), the compound was called inactive in assay [1], in assay [2], in assay [3], in assay [4], in [6] and in [7]. In addition, the compound was classed as inactive in assay [8]. For the same compound, the AC50 in [5] was 0.245 µM (active).

With `CCCCOC(=O)c1ccccc1C(=O)OCCCC`, the compound was classed as inactive in [1], in assay [2], in assay [9], in assay [3], in assay [4] and in assay [6]. The result in assay [7] and in assay [8] was inactive. Further, the AC50 in [3] is 34.1 µM (active); in assay [5], 50 µM (active) [middle of 5 runs].

For `CCOC(=O)CC(SP(=S)(OC)OC)C(=O)OCC` (stereo unspecified), the result in [1], in [2], in assay [3], in assay [4], in assay [6] and in assay [7] was inactive. Also, the compound was classed as inactive in [8] and in assay [10]. Moreover, the half-maximal activity concentration (AC50) was 100 µM (active) in assay [3]; 100 µM (active) and 27 µM (active) in assay [5].

Consider `CCCCNC(=O)OCC#CI`, for which the call in assay [1], in assay [2], in [3], in assay [4], in assay [5] and in assay [6] was inactive. In addition, the result in assay [7] and in assay [8] was inactive. In addition, the AC50 in assay [2] was 145 µM (active); in [3], 33.4 µM (active); in assay [6] it was 48.7 µM (active); in assay [7], 173 µM (active); in [8], 26.4 µM (active).

Turning to `CC1=C(C(=O)Nc2ccccc2)SCCO1`, the call in assay [1], in assay [2], in [9], in assay [3], in assay [4] and in [5] was inactive. Further, the call in [6], in assay [7] and in assay [8] was inactive.

Turning to `CCOC(=O)C(Cl)Cc1cc(-n2nc(C)n(C(F)F)c2=O)c(F)cc1Cl` (stereo unspecified), the call in [1], in [2], in assay [3], in [4], in assay [6] and in assay [7] was inactive. In assay [8], the result was inactive. The AC50 in assay [5] was 50 µM (active).

As for `CC(C)C1(C)N=C(c2nc3ccccc3cc2C(=O)O)NC1=O` (stereo unspecified), the compound was classed as inactive in [1], in [2], in [3], in [4], in assay [5] and in assay [6]. For the same compound, the compound was called inactive in [7] and in [8].

Take `COc1nc(NC(C)C)nc(NC(C)C)n1`: the compound was classed as inactive in assay [1], in assay [2], in assay [9], in [3], in assay [4] and in [5]. The call in assay [6], in assay [7], in [8] and in [10] was inactive.

As to `O=C(O)COc1nc(Cl)c(Cl)cc1Cl`, the result in [1], in assay [2], in [9], in assay [3], in [4] and in assay [5] was inactive. Also, the outcome in [6], in assay [7], in [8] and in assay [10] was inactive.

On to `CO/C=C(/C(=O)OC)c1ccccc1Oc1cc(Oc2ccccc2C#N)ncn1`, for which the result in [1], in assay [2], in assay [3], in [4], in assay [5] and in [6] was inactive. Further, the outcome in assay [7] and in assay [8] was inactive. In addition, the concentration at half-maximal activity (AC50) in assay [3] was 11.7 µM (active) and 13.8 µM (active).

As to `N#Cc1nn(-c2c(Cl)cc(C(F)(F)F)cc2Cl)c(N)c1S(=O)C(F)(F)F` (stereo unspecified), the result in assay [1], in assay [2], in assay [3], in [4], in assay [5] and in assay [6] was inactive. Moreover, the compound was called inactive in assay [7], in assay [8] and in assay [10]. In addition, the concentration at half-maximal activity (AC50) in assay [2] was 29 µM (active); in [3], 35.8 µM (active).
